Results from PubChem BioAssay (EPA / NIEHS).
Results filed as inconclusive are left out. Calls of active or inactive are those of the source. Rule for the calls, unless noted: active = hit-call score of the fitted dose curve at least 0.9, where 1 is the maximum; inconclusive = response in the unintended direction; inactive = score below 0.9.

How the values were obtained:
[1] = target: Hepatocyte nuclear factor 3-beta (Homo sapiens) (UniProt Q9Y261); assay: ATG_FoxA2_CIS: Attagene CIS-FACTORIAL HepG2 Assay for human Forkhead box A2 (FOXA2) (AID 2282942; active = hit-call score of the fitted dose curve at least 0.9, where 1 is the maximum; inactive = score below 0.9); details: HepG2 cis-reporter transcription factor activity, 24 h; actives raise or lower the signal
How it was run: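 Readout: fluorescent reporter transcripts resolved by capillary electrophoresis after RT-PCR. Transiently transfected HepG2, 24 h compound exposure, endogenous TF activity at cis promoter elements. Gain or loss of signal fitted relative to DMSO.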

[2] = target: Hepatocyte nuclear factor 6 (Homo sapiens) (UniProt Q9UBC0); assay: ATG_HNF6_CIS: Attagene CIS-FACTORIAL HepG2 Assay for human Hepatocyte Nuclear Factor 6 (HNF6) (AID 2282952; active = hit-call score of the fitted dose curve at least 0.9, where 1 is the maximum; inactive = score below 0.9); details: HepG2 Attagene cis-factorial HNF6 reporter transcription; actives raise or lower the signal
How it was run: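 Twenty-four-hour chemical treatment of reporter-transfected HepG2 cells precedes RNA isolation, DNase-treated reverse transcription and PCR of reporter sequences. Labelled fragments are sized by capillary electrophoresis and fitted bidirectionally versus DMSO.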

[3] = ATG_RORE_CIS: Attagene CIS-FACTORIAL HepG2 Assay for human RAR-related Orphan Receptor Element (RORE) (AID 2282959; active = hit-call score of the fitted dose curve at least 0.9, where 1 is the maximum; inactive = score below 0.9); details: HepG2 Attagene cis-factorial RORE reporter, mRNA; actives raise or lower the signal
How it was run: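 Readout: fluorescent reporter mRNA by RT-PCR plus capillary electrophoresis, 24 h after dosing transfected HepG2 cells. Endogenous transcription factor activity on a cis promoter element is measured. Gain or loss of signal fitted against DMSO.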

[4] = ATG_TGFb_CIS: Attagene CIS-FACTORIAL HepG2 Assay for human Transforming Growth Factor (TGF) (AID 2282967; active = hit-call score of the fitted dose curve at least 0.9, where 1 is the maximum; inactive = score below 0.9); details: HepG2 Attagene CIS TGFb reporter, mRNA transcription; actives raise or lower the signal
How it was run: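 Transcript-level reporter readout: HepG2 transfectants, 24 h exposure, RNA to cDNA, reporter-specific PCR, fluorescent primer extension, capillary sizing against ROX standards. Gain- or loss-of-signal relative to DMSO.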

[5] = target: Hepatocyte nuclear factor 4-alpha (Homo sapiens) (UniProt P41235); assay: ATG_HNF4a_TRANS: Attagene TRANS-FACTORIAL HepG2 Assay for human Hepatocyte Nuclear Factor 4 alpha (HNF4a) (AID 2282982); details: HepG2 HNF4a transactivation reporter, mRNA readout
How it was run: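 Using HepG2 liver cells transfected with GAL4-UAS reporter units, chemical-induced mRNA increases were assessed after 24 hours. Fluorescent RT-PCR fragments were separated by capillary electrophoresis and compared with DMSO negative controls.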

[6] = target: Nuclear receptor subfamily 4 group A member 2 (Homo sapiens) (UniProt P43354); assay: ATG_NURR1_TRANS: Attagene TRANS-FACTORIAL HepG2 Assay for human Nuclear Receptor Related Protein 1 (NURR1) (AID 2282985); details: HepG2 Attagene TRANS reporter, mRNA readout
How it was run: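 Chimeric NR-Gal4 proteins were expressed in human HepG2 cells bearing GAL4-UAS reporter units, and induced reporter mRNA was quantified 24 h post-dosing by RT-PCR and capillary electrophoresis.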

[7] = target: Nuclear respiratory factor 1 (Homo sapiens) (UniProt Q16656); assay: ATG_NRF1_CIS: Attagene CIS-FACTORIAL HepG2 Assay for human Nuclear Respiratory Factor 1 (NRF1) Orphan Gene (AID 2282987; active = hit-call score of the fitted dose curve at least 0.9, where 1 is the maximum; inactive = score below 0.9); details: HepG2 NRF1 cis-element reporter, Attagene multiplex; actives raise or lower the signal
How it was run: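 Endogenous NRF1-driven reporter transcription measured in transiently transfected human HepG2 liver cells. Readout: reporter mRNA by RT-PCR and capillary electrophoresis with fluorescence detection, 24 h post-dosing. Gain or loss of signal fitted relative to DMSO baseline.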

[8] = target: Retinoic acid receptor RXR-alpha (Homo sapiens) (UniProt P19793); assay: ATG_RXRa_TRANS: Attagene TRANS-FACTORIAL HepG2 Assay for human Retinoid X Receptor alpha (RXRa) (AID 2283012)
How it was run: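 Read-out: fluorescent reporter-transcript fragments quantified by capillary electrophoresis after RT-PCR. Transiently transfected HepG2 cells carrying GAL4-UAS reporters and NR-GAL4 chimeras were exposed to chemical for 24 h; activity scored as increase over DMSO.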

[9] = TOX21_p53_BLA_p2_viability: Viability Assessment in the Tox21 HCT-116 p53 Agonism Beta-lactamase Assay, Phase 2 (AID 2283591);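 note: compound exposure lasted 16 h at 37 °C; actives lower the ATP signal meaning cytotoxicity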
How it was run: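 HCT-116 p53-bla cells (4000/well) rested 5 h at 37C, then received compounds in DMSO (217-fold dilution) for 16 h at 37C, 5% CO2. After the CCF4 read, CellTiter-Glo was added; ATP luminescence was read after 30 min at room temperature.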

[10] = target: Cellular tumor antigen p53 (Homo sapiens) (UniProt P04637); assay: TOX21_p53_BLA_p2_ratio: Tox21 HCT-116 p53 Agonism Beta-lactamase Assay, Ratio, Phase 2 (AID 2283592)
How it was run: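 DMSO-normalized, positive-direction endpoint derived from the 460 nm/530 nm FRET ratio in HCT116 p53 beta-lactamase reporter cells exposed 16 h at 37C and loaded with CCF4-AM for 2 h.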

[11] = target: Cellular tumor antigen p53 (Homo sapiens) (UniProt P04637); assay: TOX21_p53_BLA_p3_ratio: Tox21 HCT-116 p53 Agonism Beta-lactamase Assay, Ratio, Phase 3 (AID 2283596)
How it was run: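 Cells were seeded at 4000/well, rested 5 h at 37C, then dosed with DMSO compound solutions (217-fold dilution) for 16 h. CCF4-AM substrate was loaded for 2 h at room temperature, and the 460/530 nm emission ratio was fitted for gain of signal versus DMSO.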

[12] = TOX21_p53_BLA_p5_viability: Viability Assessment in the Tox21 HCT-116 p53 Agonism Beta-lactamase Assay, Phase 5 (AID 2283600)
How it was run: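 Here cell health was gauged by ATP levels in wells holding 4000 cells, each treated 16 h with DMSO-delivered compounds at 217-fold dilution; reduced luminescence marked toxicity.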

[13] = target: Cellular tumor antigen p53 (Homo sapiens) (UniProt P04637); assay: TOX21_p53_BLA_p4_ratio: Tox21 HCT-116 p53 Agonism Beta-lactamase Assay, Ratio, Phase 4 (AID 2283601)
How it was run: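 HCT116 cells carrying an inducible beta-lactamase reporter were plated at 4000 cells/well, rested 5 h, then exposed to compounds in DMSO (217-fold dilution) for 16 h at 37C. CCF4-AM substrate was loaded 2 h at room temperature; 460/530 nm emission ratio scored gain-of-signal versus DMSO.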

[14] = ATG_GAL4_TRANS: Attagene TRANS-FACTORIAL HepG2 Assay for GAL4 (Internal Marker) (AID 2282976); details: HepG2 Attagene TRANS GAL4 internal marker reporter
How it was run: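 Liver HepG2 line bearing multiplexed GAL4-UAS reporter constructs; 24 h chemical treatment. Transcripts were quantified as fluorescent fragments on capillary electrophoresis after RT-PCR and HpaI cut, with activity fitted upward from DMSO.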

[15] = ATG_NF_kB_CIS: Attagene CIS-FACTORIAL HepG2 Assay for human Nuclear Factor Kappa B (NF-kB) (AID 2282991; active = hit-call score of the fitted dose curve at least 0.9, where 1 is the maximum; inactive = score below 0.9); details: HepG2 Attagene cis-factorial NF-kB reporter mRNA; actives raise or lower the signal
How it was run: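 Read-out: reporter transcript levels quantified by RT-PCR plus capillary electrophoresis of 6-FAM-labelled, HpaI-cut fragments. Transfected HepG2 cells, 24 h compound exposure, endogenous NF-kB-driven cis element; gain or loss scored versus DMSO.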

[16] = target: human Thyroid Receptor alpha (THRa1), THRA (gene 7067) (UniProt P10827); assay: ATG_THRa1_TRANS: Attagene TRANS-FACTORIAL HepG2 Assay for human Thyroid Receptor alpha (THRa1) (AID 2283014)
How it was run: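 Measured here is mRNA from a GAL4-UAS reporter in transfected HepG2 cells carrying a Gal4-fused receptor, 24 h post-dose. DMSO served as negative control and baseline.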

[17] = TOX21_p53_BLA_p4_viability: Viability Assessment in the Tox21 HCT-116 p53 Agonism Beta-lactamase Assay, Phase 4 (AID 2283597);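 note: hits lower the luminescence signal meaning cytotoxicity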
How it was run: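 In this multiplexed secondary endpoint, HCT116 cells (4000 per well, compound at 5 h, 16 h treatment) received CellTiter-Glo after the beta-lactamase read. Luminescence after 30 min RT reflects ATP, and falling signal marks cytotoxicity.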

[18] = ATG_M_32_TRANS: Attagene TRANS-FACTORIAL HepG2 Assay for M32 Transcription Factor (Internal Marker) (AID 2282984); details: HepG2 Attagene TRANS M32 internal marker reporter
How it was run: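 Fluorescence-detected mRNA induction, HepG2 liver cells, 24 h after dosing. Multiple GAL4-UAS reporter units introduced by transient transfection; background-control endpoint analysed for gain of signal against DMSO.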

[19] = target: human Retinoid X Receptor beta (RXRb), RXRB (gene 6257) (UniProt P28702); assay: ATG_RXRb_TRANS: Attagene TRANS-FACTORIAL HepG2 Assay for human Retinoid X Receptor beta (RXRb) (AID 2283013)
How it was run: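 Read-out: reporter mRNA induction via RT-PCR plus capillary electrophoresis fluorescence, analysed as signal increase relative to DMSO. Cells were human HepG2, transiently transfected with GAL4-UAS reporter constructs and chimeric receptor-Gal4 fusions, dosed for 24 h.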

[20] = target: Cellular tumor antigen p53 (Homo sapiens) (UniProt P04637); assay: TOX21_p53_BLA_p5_ratio: Tox21 HCT-116 p53 Agonism Beta-lactamase Assay, Ratio, Phase 5 (AID 2283599)
How it was run: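 HCT-116 cells carrying a p53-inducible beta-lactamase reporter were seeded at 4000 cells/well and dosed after 5 h with compound in DMSO (217-fold dilution). After 16 h at 37C, CCF4-AM substrate was added for 2 h, and the 460/530 nm emission ratio was scored as gain-of-signal versus DMSO.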

Measured: AC50

Nuclear receptor subfamily 4 group A member 2 (Homo sapiens), sequence (P43354 whole entry, looked up, the tested form may be a part): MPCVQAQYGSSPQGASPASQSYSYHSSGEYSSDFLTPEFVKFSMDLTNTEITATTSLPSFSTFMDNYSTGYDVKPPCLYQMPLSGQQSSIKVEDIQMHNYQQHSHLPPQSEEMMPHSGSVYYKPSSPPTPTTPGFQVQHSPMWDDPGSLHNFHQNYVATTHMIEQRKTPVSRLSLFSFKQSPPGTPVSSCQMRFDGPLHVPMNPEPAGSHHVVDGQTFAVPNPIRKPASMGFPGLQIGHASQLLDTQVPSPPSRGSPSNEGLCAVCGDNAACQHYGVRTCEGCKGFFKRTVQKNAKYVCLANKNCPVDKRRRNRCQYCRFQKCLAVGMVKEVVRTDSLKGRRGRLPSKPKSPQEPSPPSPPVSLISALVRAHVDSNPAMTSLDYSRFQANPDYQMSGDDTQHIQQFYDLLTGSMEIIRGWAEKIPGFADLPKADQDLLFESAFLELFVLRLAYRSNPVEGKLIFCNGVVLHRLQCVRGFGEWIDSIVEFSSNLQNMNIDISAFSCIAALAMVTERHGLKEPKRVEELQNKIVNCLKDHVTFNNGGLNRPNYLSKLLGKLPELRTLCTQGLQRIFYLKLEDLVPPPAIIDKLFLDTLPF
Hepatocyte nuclear factor 6 (Homo sapiens), sequence (Q9UBC0 whole entry, looked up, the tested form may be a part): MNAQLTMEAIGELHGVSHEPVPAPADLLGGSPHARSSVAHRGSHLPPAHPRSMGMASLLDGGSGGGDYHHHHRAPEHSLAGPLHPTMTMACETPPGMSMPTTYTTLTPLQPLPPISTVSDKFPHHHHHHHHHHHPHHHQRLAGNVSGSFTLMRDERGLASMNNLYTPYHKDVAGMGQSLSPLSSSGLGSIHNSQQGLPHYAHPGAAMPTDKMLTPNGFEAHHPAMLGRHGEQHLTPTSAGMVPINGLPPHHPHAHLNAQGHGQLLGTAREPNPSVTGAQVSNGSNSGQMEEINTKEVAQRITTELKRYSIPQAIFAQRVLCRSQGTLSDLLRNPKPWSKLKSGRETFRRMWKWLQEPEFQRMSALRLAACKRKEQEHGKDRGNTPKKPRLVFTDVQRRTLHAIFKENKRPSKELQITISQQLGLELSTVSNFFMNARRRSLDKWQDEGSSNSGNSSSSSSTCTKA
Hepatocyte nuclear factor 3-beta (Homo sapiens), sequence (Q9Y261 whole entry, looked up): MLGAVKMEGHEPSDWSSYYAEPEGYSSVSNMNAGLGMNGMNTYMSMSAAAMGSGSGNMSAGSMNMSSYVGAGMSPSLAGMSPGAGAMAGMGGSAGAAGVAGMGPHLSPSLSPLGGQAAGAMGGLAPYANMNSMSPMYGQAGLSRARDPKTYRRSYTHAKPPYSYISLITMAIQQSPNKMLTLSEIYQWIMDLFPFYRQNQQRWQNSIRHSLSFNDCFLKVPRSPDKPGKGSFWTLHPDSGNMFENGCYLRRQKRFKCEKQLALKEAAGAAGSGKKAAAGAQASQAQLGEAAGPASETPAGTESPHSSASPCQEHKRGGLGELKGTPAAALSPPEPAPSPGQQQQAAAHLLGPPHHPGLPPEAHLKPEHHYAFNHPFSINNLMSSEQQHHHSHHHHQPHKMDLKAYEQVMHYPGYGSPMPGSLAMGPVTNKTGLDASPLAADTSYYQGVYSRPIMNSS
Nuclear respiratory factor 1 (Homo sapiens), sequence (Q16656 whole entry, looked up): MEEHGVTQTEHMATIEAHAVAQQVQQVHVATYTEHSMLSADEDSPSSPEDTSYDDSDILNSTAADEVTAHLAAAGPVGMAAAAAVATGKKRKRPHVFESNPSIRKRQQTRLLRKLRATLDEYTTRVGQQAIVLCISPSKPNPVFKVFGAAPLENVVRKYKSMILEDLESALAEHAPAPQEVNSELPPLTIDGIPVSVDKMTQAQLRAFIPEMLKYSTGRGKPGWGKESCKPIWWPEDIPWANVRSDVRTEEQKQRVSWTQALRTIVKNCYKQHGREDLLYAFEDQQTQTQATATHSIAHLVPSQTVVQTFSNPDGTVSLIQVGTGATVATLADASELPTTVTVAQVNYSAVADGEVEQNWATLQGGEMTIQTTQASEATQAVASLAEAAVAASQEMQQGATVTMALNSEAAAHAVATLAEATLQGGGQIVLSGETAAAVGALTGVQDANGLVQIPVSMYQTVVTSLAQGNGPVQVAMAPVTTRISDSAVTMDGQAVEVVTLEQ
human Retinoid X Receptor beta (RXRb), RXRB (gene 6257), sequence (P28702 whole entry, looked up, the tested form may be a part): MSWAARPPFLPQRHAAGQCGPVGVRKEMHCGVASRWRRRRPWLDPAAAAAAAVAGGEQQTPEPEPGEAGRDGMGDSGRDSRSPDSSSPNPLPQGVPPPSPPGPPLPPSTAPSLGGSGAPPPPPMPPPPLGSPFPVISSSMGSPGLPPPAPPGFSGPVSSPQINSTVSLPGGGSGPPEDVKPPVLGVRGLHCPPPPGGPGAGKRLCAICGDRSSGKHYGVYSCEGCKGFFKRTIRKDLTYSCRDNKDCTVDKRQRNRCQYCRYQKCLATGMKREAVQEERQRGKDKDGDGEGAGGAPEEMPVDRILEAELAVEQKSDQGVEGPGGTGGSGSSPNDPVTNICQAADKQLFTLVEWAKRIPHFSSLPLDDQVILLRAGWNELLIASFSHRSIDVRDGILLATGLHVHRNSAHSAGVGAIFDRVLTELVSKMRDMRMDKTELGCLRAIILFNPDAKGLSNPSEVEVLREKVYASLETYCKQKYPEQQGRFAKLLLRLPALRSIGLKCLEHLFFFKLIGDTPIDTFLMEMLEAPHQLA
Cellular tumor antigen p53 (Homo sapiens), sequence (P04637 whole entry, looked up): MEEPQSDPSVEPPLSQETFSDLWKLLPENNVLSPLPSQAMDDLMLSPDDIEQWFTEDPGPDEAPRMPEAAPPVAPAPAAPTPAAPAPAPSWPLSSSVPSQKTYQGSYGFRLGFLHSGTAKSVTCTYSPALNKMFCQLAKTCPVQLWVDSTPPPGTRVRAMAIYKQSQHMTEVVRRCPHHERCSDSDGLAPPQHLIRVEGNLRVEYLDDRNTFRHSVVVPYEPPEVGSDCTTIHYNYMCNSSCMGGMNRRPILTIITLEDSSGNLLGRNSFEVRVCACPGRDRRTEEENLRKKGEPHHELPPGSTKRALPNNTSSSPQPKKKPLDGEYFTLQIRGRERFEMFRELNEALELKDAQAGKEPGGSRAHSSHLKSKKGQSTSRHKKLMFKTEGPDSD
human Thyroid Receptor alpha (THRa1), THRA (gene 7067), sequence (P10827 whole entry, looked up, the tested form may be a part): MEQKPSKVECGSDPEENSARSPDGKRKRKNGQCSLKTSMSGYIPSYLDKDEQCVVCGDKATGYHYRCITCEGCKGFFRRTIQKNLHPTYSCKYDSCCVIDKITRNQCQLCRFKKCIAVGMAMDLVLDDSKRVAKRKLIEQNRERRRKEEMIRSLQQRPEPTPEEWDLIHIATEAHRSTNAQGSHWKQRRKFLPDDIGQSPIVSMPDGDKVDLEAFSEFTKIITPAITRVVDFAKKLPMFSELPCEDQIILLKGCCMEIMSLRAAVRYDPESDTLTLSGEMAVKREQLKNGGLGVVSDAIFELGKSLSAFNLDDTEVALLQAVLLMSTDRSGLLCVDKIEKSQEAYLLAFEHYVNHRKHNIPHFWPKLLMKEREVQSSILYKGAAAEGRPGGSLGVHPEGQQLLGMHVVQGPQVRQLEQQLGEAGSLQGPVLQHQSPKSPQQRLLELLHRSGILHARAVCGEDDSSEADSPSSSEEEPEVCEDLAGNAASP
Retinoic acid receptor RXR-alpha (Homo sapiens), sequence (P19793 whole entry, looked up, the tested form may be a part): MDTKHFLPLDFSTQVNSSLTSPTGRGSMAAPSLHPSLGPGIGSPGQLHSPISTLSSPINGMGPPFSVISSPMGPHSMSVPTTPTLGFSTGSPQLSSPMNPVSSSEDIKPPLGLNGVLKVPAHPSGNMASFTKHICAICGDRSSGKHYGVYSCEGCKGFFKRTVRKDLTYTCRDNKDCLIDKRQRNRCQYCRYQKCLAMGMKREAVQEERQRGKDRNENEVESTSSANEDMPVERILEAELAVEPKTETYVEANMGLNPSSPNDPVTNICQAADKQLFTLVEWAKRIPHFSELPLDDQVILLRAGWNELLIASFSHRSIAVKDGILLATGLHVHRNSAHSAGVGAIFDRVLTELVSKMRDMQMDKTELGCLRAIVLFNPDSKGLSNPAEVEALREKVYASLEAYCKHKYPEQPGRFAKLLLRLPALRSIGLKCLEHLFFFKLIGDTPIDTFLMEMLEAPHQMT
Hepatocyte nuclear factor 4-alpha (Homo sapiens), sequence (P41235 whole entry, looked up, the tested form may be a part): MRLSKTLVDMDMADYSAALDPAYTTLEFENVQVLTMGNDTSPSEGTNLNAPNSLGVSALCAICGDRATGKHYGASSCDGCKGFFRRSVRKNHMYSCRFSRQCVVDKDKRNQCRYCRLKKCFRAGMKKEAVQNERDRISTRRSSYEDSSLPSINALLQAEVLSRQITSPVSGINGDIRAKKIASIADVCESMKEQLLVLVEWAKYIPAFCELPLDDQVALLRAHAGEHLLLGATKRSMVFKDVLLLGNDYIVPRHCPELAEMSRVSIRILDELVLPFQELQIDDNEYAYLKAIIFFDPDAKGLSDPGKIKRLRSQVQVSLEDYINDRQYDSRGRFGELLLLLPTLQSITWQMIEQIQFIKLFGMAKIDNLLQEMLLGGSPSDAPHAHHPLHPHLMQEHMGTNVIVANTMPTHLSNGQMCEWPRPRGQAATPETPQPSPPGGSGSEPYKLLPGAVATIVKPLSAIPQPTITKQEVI

OCCc1ccccn1
not listed: [14] | [15] | [16] | [17] | [18] | [19] | [20]
inactive: all other assays above

Cc1cc2nc3c(=O)[nH]c(=O)nc-3n(C[C@H](O)[C@H](O)[C@H](O)CO)c2cc1C
not listed: [2] | [3] | [6] | [7] | [18] | [19] | [20]
inactive: all other assays above

CC(=O)OC(C)(C)Cc1ccccc1
not listed: [3] | [12] | [16] | [17] | [18] | [19] | [20]
inactive: all other assays above

CCC(C)NC(N)=O (centres undefined)
inactive: [1] | [2] | [4] | [18] | [6] | [7] | [15] | [8] | [10] | [11] | [17]

CNC(=C[N+](=O)[O-])NCCSCc1csc(CN(C)C)n1
inactive: [1] | [2] | [14] | [5] | [18] | [15] | [19] | [10] | [17] | [20] | [12]

CCCCCCCCCC/C=C/C1CC(=O)OC1=O (centres undefined)
active: [4] 100 µM
not listed: [3] | [5] | [14] | [16]
inactive: all other assays above

COc1cccc(OC)c1C(=O)O
not listed: [6] | [8] | [9] | [14] | [15] | [16]
inactive: all other assays above

Oc1cccc2ccccc12
not listed: [1] | [4] | [5] | [11] | [14] | [18]
inactive: all other assays above

O=C1NC(=O)C2CC=CCC12 (centres undefined)
inactive: [5] | [7] | [8] | [9] | [10] | [11] | [17] | [20] | [12] | [13]

NC(N)=Nc1nc(CSCCC(N)=NS(N)(=O)=O)cs1
not listed: [1] | [5] | [6] | [8] | [15]
inactive: all other assays above

COCCCN
not listed: [1] | [2] | [3]
inactive: all other assays above

CC(C)CC(=O)CC(C)CC(C)C (centres undefined)
not listed: [1] | [2] | [5] | [16]
inactive: all other assays above

O=C(O)/C=C\C(=O)O
inactive: [1] | [2] | [4] | [14] | [5] | [18] | [6] | [15] | [8] | [16]

O=[N+]([O-])c1ccccc1C(F)(F)F
not listed: [1] | [6] | [8] | [9] | [15] | [16] | [18] | [19]
inactive: all other assays above

CCCCCCCCCCCCCCCCCC[N+](C)(C)C
inactive: [3] | [6] | [8]
active: [14] 15.4 µM | [5] 37.3 µM | [18] 16.2 µM | [7] 16.8 µM | [15] 3.31 µM | [9] 46.2 µM | [10] 73.2 µM | [11] 72.7 µM | [17] 65.7 µM | [20] 75 µM | [12] 62.8 µM | [13] 75.3 µM

O=C(O)/C=C/C(=O)O
inactive: [1] | [2] | [4] | [14] | [18] | [6] | [7] | [15] | [16]

NC(=O)c1ccc([N+](=O)[O-])cc1Cl
not listed: [1] | [2] | [6] | [8] | [9] | [14] | [17]
inactive: all other assays above

CC/C=C\CCO
inactive: [2] | [4] | [5] | [18] | [7] | [8] | [10] | [12]

CCc1cc(C(N)=S)ccn1
not listed: [6] | [8] | [14] | [16] | [18]
inactive: all other assays above

CCCC[N+]1(C)CCCC1
inactive: [1] | [2] | [3] | [4] | [7] | [8]

OCCN(CCO)c1cccc(Cl)c1
not listed: [4] | [6] | [7] | [12] | [16] | [17] | [18]
inactive: all other assays above
